These results are taken from PubChem BioAssay (NCI).

Each structure is given as a SMILES string. This is part of a sample that, as a whole, favours compounds with a hit. Of some 79,000 tested, about 15% had one in any assay. Unmarked numbers belong to inactive results. Active and inactive are the calls of the source. No stated cut-off is given here; in the data, active means growth inhibition above about 70%; inactive means the rest. Where a SMILES comes first, the peptide text is derived from it.

Test [1] in a line: NCI Yeast Anticancer Drug Screen. Data for the rad50 strain (AID 155).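 Further: 0% = growth of vehicle-only cultures of the same strain.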 The note with it: S. cerevisiae rad50 strain growth inhibition; at 50.0 µM; hits give high values. Summed up:
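A DNA repair-deficient yeast mutant serves as the test organism; compound-induced growth inhibition is calculated against vehicle-treated cells.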

A short description of test [2]: NCI Yeast Anticancer Drug Screen. Data for the mec2-1 strain (AID 157). The note with it: S. cerevisiae mec2-1 strain, at 50.0 µM, hits give high values. The gist of the method:
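Yeast mec2-1 mutant treated with compound. Readout: growth inhibition vs vehicle controls.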

The nature of test [3]: NCI Yeast Anticancer Drug Screen. Data for the sgs1 mgt1 strain (AID 161).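 Further: 0% = growth of cultures given vehicle only.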 The note with it: S. cerevisiae sgs1 mgt1 strain, at 50.0 µM, hits give high values. The gist of the method: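 Read-out: growth inhibition vs vehicle controls. Cells: mutant yeast strain deficient in DNA damage repair.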
Test [4] is described as follows: NCI Yeast Anticancer Drug Screen. Data for the cln2 rad14 strain (AID 165).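 Further: 0% = growth equal to vehicle treated cultures.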 The note with it: S. cerevisiae cln2 rad14 strain, at 50.0 µM, hits give high values. Summed up:
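cln2 rad14 yeast strain; compound exposure; growth inhibition read vs vehicle controls.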

A short description of test [5]: NCI Yeast Anticancer Drug Screen. Data for the bub3 strain (AID 167). The note with it: S. cerevisiae bub3 mutant strain, at 50.0 µM, hits give high values. The gist of the method:
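Inhibition values come from growth of compound-treated mutant yeast normalised to vehicle-treated controls.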

The nature of test [6]: NCI Yeast Anticancer Drug Screen. Data for the mlh1 rad18 strain (AID 175). The note with it: S. cerevisiae mlh1 rad18 strain growth inhibition; at 50.0 µM; hits give high values. Summed up:
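Yeast w/ defined DNA-repair lesions; compound exposure; growth vs vehicle controls → % inhibition.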

As to `Nc1ccnc(SCCCCc2ccccc2)n1`, the growth inhibition was 15.6% in test [1]; 64.4% in test [2]; 59% in test [3]; -6.15% in test [4]; 74% (active) in test [5]; 64% in test [6].

For the compound `Nc1ccc(C(=O)N/N=C/C=C/c2ccccc2)cc1`, the growth inhibition in test [1] was 0.6%; in test [2] it was 56.1%; in test [3], 16.6%; in test [4] it was -5.8%; in test [5], 30.4%; in test [6], 8.05%.

With `O=C(O)c1cccnc1Cl`, the growth inhibition in test [1] is 10.2%; in test [2], -3.5%; in test [3] it was -9.9%; in test [4], 14.4%; in test [5] it was 4.15%; in test [6], -4.45%.

Regarding `O=C1OC(=O)c2c(Cl)c(Cl)c(Cl)c(Cl)c21`, the growth inhibition in test [1] is 8.55%; in test [2], -0.15%; in test [3] it was 23.9%; in test [4], -34.9%; in test [5] it was -6.25%; in test [6], 2.5%.

For `CC(C)CC(NC(=O)C(CCC(=O)O)NC(=O)CNC(=O)CNC(=O)C(CO)NC(=O)C(CC(C)C)NC(=O)C(NC(=O)C(CO)NC(=O)C(C)NC(=O)C(CCCNC(=N)N)NC(=O)C(C)NC(=O)CN)C(C)C)C(=O)NC(CC(=O)O)C(=O)NC(CCCNC(=N)N)C(=O)NC(Cc1c[nH]c2ccccc12)C(=O)NC(Cc1ccc(O)cc1)C(N)=O` (stereo not given) (H-GARASVLSGGELDRWY-NH2; configuration not given here), the growth inhibition is 21.4% in test [1]; -7.15% in test [2]; 3.25% in test [3]; 8.4% in test [4]; -5.85% in test [5]; 11.7% in test [6].

Consider `CCOC(=O)C(CNCc1ccccc1)C1CCCCC1` (stereo not given), for which the growth inhibition in test [1] was 8.65%; in test [2], 1.65%; in test [3], 18.2%; in test [4], -0.7%; in test [5], 5.85%; in test [6] it was 16.1%.

As for `c1ccc2c(c1)CCC2`, the growth inhibition is 12.1% in test [1]; -10.2% in test [2]; -23.1% in test [3]; 1.55% in test [4]; -18.1% in test [5]; -6.6% in test [6].

For `Cc1cccc(C(=O)OCCCl)c1`, the growth inhibition was 15.6% in test [1]; -7.5% in test [2]; 8.3% in test [3]; -29.1% in test [4]; 5% in test [5]; 5.2% in test [6].

`C[Si](C)(CNCCN)O[Si](C)(C)CNCCN`: the growth inhibition is 6.3% in test [1]; -18.8% in test [2]; -3.3% in test [3]; 13.1% in test [4]; 5.9% in test [5]; 13.3% in test [6].

Take `COc1ccccc1N=Nc1c(-c2cccs2)nn(C(=S)SC)c1C(F)(F)F`: the growth inhibition is -3.5% in test [1]; 10.2% in test [2]; -21.6% in test [3]; -3.9% in test [4]; 18.7% in test [5]; 30.8% in test [6].

`CC1CN(N)C(=O)O1` (stereo not given): the growth inhibition in test [1] is -3.9%; in test [2] it was -18.4%; in test [3] it was -19%; in test [4] it was 2.9%; in test [5], 2.6%; in test [6], -21.9%.

Turning to `Cc1nc(C)c(N2CCN(C(=O)NC(CCC(=O)O)C(=O)O)CC2)c(=O)[nH]1` (stereo not given), the growth inhibition in test [1] is -80.7%; in test [2], 8.95%; in test [3], -28.3%; in test [4] it was 18.4%; in test [5], -1.25%; in test [6], -40.6%.

As to `NNC1CCN(Cc2ccccc2)CC1`, the growth inhibition in test [1] was 2.5%; in test [2] it was -16.8%; in test [3], 0.25%; in test [4], 22.2%; in test [5], -1.9%; in test [6], 14.2%.

On to `O=C1c2ccccc2C(=O)N1C1CCCCC1`, for which the growth inhibition in test [1] is 7.15%; in test [2] it was 35.9%; in test [3], 22.4%; in test [4], -4.25%; in test [5] it was 56.4%; in test [6] it was -16.6%.

Regarding `CC(C)(O)c1cc(=O)n(-c2ccccc2)[nH]1`, the growth inhibition in test [1] is -6%; in test [2] it was -6.3%; in test [3], 6.55%; in test [4] it was -64.8%; in test [5], -18%; in test [6], -5.1%.

For `CNC(=O)NC1CCC(C)CC1` (stereo not given), the growth inhibition was 2% in test [1]; 2.6% in test [2]; 1.5% in test [3]; -14.3% in test [4]; -6.25% in test [5]; 7.85% in test [6].

Take `COc1ccc(C2C3=C(CCCC3=O)OC3=C2C(=O)CCC3)cc1`: the growth inhibition was -6.85% in test [1]; 1.4% in test [2]; -16.2% in test [3]; -17.2% in test [4]; 9.65% in test [5]; 12.7% in test [6].

As for `CC(=O)CC(=O)Nc1ccc(Cc2ccc(NC(C)=O)cc2)cc1`, the growth inhibition in test [1] was 8.3%; in test [2], 9.8%; in test [3], 10%; in test [4], 5.55%; in test [5] it was 2.8%; in test [6] it was 21.8%.

For the compound `COc1ccc2c(c1)nc1n2C(N)=Nc2ccccc2S1`, the growth inhibition in test [1] was 44.5%; in test [2] it was 23.8%; in test [3] it was 36.2%; in test [4] it was 19.9%; in test [5] it was 58%; in test [6], 36.5%.

With `CC(C)(C)OC(=O)NC(CS(=O)(=O)O)C(=O)O` (stereo not given), the growth inhibition is -39.1% in test [1]; -11.4% in test [2]; -2.4% in test [3]; 13.4% in test [4]; 13% in test [5]; -15.3% in test [6].
